The values that follow come from ChEMBL document CHEMBL2218924, “A broad activity screen in support of a chemogenomic map for kinase signalling research and drug discovery” (Biochem J, 2013).

The target in assay [1] is Tyrosine-protein kinase SYK (Homo sapiens) (UniProt P43405). Conditions: at 10 µM.
Assay [2] has as its target T1, Mitogen-activated protein kinase kinase kinase 7 (Homo sapiens) (UniProt O43318).
T1 sequence (whole entry): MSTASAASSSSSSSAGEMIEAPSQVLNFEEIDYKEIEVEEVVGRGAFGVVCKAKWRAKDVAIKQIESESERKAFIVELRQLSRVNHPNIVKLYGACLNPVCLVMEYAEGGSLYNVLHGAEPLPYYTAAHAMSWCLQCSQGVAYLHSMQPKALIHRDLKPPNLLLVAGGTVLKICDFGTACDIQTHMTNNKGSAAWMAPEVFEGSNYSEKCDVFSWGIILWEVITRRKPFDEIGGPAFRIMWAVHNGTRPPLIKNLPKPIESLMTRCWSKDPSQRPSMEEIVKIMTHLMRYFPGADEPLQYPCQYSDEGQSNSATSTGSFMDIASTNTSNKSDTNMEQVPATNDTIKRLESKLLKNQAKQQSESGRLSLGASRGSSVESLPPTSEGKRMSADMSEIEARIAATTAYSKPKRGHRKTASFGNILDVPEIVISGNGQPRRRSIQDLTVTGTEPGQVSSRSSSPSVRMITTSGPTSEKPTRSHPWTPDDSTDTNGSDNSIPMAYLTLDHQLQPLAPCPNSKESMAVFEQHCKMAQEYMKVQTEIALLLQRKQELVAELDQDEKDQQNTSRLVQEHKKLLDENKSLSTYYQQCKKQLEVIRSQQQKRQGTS
Particulars: at 1 µM.

In assay [3] the target is T1, Mitogen-activated protein kinase kinase kinase 7 (Homo sapiens). Conditions: at 10 µM.
The target in assay [4] is T2, Serine/threonine-protein kinase TAO1 (Homo sapiens) (UniProt Q7L7X3).
T2 sequence (whole entry): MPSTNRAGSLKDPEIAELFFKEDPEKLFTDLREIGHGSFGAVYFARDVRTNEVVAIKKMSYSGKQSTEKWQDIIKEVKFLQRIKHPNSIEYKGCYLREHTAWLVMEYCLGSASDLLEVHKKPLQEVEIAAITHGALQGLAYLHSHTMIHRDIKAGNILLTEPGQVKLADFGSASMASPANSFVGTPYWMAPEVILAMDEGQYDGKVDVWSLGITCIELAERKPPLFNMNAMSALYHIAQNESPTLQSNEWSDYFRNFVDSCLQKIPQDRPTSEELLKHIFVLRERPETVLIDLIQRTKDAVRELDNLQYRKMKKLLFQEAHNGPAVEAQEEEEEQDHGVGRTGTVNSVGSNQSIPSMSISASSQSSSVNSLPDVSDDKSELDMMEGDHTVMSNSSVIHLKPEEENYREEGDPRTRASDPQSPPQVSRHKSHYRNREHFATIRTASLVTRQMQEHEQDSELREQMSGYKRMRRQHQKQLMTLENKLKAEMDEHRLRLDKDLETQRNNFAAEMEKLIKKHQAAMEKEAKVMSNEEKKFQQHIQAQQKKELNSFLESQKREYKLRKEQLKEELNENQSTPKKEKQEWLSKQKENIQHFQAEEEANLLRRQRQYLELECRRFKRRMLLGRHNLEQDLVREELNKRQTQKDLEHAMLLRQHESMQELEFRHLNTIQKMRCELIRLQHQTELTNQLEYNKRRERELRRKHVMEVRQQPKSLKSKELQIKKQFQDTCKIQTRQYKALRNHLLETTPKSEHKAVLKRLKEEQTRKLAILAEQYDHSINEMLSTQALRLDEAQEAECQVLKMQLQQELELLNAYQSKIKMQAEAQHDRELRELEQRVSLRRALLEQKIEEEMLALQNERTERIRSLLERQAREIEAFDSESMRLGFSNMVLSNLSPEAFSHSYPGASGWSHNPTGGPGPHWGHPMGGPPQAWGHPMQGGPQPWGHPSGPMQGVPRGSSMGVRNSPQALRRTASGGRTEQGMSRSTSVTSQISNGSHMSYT
Particulars: at 1 µM.

Assay [5] deals with T2, Serine/threonine-protein kinase TAO1 (Homo sapiens). Conditions: at 10 µM.
In assay [6] the target is T3, Serine/threonine-protein kinase TAO2 (Homo sapiens) (UniProt Q9UL54).
T3 sequence (whole entry): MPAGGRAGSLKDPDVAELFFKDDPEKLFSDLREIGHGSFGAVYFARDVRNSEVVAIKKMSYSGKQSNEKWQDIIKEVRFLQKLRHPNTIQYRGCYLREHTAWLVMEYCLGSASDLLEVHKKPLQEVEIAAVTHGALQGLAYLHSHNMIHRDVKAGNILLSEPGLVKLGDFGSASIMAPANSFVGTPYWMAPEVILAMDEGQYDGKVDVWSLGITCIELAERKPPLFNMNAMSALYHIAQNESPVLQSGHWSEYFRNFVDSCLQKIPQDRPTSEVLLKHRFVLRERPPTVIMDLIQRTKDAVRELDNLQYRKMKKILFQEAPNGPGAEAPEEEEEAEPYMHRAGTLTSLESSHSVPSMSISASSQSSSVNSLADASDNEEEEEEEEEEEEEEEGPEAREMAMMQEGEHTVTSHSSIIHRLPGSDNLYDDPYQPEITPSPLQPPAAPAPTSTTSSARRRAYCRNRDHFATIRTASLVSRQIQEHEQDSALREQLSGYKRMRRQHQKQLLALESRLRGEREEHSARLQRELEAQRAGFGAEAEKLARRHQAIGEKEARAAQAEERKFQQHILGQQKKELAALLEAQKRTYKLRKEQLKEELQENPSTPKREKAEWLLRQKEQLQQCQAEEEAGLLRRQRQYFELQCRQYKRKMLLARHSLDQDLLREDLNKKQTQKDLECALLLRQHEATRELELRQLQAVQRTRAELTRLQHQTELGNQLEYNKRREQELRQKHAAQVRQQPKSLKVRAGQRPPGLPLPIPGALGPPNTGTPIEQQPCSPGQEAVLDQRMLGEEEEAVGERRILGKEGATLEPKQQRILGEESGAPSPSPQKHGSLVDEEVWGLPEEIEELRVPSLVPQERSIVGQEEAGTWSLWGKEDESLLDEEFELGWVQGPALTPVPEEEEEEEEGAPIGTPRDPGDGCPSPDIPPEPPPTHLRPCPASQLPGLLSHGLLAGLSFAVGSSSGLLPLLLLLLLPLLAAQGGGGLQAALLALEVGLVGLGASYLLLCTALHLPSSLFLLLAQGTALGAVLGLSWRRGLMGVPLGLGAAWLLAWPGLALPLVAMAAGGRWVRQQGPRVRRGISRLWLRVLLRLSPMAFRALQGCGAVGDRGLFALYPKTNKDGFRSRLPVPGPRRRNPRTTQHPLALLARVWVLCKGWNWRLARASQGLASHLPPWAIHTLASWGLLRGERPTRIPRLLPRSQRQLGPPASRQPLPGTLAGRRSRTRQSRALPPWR
Conditions: at 1 µM.

For assay [7], the target named is T3, Serine/threonine-protein kinase TAO2 (Homo sapiens). Particulars: at 10 µM.
Assay [8] deals with T4, Serine/threonine-protein kinase TAO3 (Homo sapiens) (UniProt Q9H2K8).
T4 sequence (whole entry): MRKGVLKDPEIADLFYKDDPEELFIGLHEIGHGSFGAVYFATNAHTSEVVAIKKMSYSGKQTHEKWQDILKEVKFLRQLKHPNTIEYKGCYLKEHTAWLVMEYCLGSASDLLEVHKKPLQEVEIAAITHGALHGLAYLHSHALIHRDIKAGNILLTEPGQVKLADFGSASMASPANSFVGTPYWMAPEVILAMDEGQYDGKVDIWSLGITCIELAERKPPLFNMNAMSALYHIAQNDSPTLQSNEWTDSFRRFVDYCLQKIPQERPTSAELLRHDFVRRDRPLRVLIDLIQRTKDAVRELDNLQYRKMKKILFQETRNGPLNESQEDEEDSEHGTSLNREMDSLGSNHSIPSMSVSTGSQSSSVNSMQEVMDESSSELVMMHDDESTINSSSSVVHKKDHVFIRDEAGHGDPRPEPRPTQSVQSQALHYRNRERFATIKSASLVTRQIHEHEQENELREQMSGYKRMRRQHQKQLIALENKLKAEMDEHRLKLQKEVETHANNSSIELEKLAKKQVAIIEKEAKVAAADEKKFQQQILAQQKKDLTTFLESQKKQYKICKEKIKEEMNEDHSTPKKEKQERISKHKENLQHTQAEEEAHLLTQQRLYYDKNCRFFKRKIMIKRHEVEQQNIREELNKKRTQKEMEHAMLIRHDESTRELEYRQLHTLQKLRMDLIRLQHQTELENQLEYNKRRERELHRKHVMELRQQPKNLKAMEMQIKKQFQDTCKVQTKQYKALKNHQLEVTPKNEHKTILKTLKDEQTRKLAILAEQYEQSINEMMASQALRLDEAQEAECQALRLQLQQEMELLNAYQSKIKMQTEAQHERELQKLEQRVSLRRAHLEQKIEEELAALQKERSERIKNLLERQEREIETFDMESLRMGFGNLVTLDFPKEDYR
Particulars: at 1 µM.

Assay [9] has as its target T4, Serine/threonine-protein kinase TAO3 (Homo sapiens). Conditions: at 10 µM.
The target in assay [10] is T5, Serine/threonine-protein kinase TBK1 (Homo sapiens) (UniProt Q9UHD2).
T5 sequence (whole entry): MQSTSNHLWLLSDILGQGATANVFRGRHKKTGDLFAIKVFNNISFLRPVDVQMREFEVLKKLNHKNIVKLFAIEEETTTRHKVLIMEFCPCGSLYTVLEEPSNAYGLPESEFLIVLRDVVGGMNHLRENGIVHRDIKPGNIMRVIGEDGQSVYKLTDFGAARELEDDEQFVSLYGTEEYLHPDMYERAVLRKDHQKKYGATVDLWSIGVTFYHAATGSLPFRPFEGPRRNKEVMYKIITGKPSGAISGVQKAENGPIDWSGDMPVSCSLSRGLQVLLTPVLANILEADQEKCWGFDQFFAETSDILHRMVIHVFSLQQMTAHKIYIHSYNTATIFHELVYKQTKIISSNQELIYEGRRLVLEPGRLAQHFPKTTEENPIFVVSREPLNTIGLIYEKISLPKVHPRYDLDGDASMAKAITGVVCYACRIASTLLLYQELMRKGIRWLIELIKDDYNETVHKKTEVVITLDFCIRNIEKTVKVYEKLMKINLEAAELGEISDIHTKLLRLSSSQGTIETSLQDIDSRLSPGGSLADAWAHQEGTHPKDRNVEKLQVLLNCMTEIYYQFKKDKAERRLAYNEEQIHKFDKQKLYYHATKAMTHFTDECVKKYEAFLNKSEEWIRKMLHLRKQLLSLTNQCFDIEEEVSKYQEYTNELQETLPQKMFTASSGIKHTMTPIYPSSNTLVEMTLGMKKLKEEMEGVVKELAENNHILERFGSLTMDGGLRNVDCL
Particulars: at 1 µM.

`O=C1NC(=O)/C(=C/c2ccc3c(c2)OC(F)(F)O3)S1`: the residual activity in [1] was 73%; in [2], 96%; in assay [3] it was 88%; in assay [4], 100%; in [5], 74%; in [6], 113%. For the same compound, the residual activity in assay [7] stood at 105%; in assay [8] it was 103%; in [9], 66%; in assay [10] it was 80%.
